# Laboratory results as given in PubChem BioAssay (NCATS).
# Records with an inconclusive call do not appear. Where a call stands in place of a potency, no number is given. The source made the active and inactive calls. Calls come from the whole dose curve; as a rule, active = well fitted inhibition curve with a large enough effect; inconclusive = small, poorly fitted or top-dose-only effect; inactive = flat fitted curve, though single readings scatter.
# Test: qHTS to identify inhibitors of the type 1 interferon - major histocompatibility complex class I in skeletal muscle: primary screen against the NCATS LOPAC collection (AID 1347405);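 note: lytic HiBiT luminescence reporting HLA-B protein level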
# Details: iHSKM muscle cells, IFN-b-induced MHC-I HiBiT luminescence, 24 h; series mostly up to 45.9 µM
# Procedure, shortened: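 Immortalized human C25cl48 myoblasts with HiBiT knocked into endogenous HLA-B*08:01 were stimulated with 4.0 ng/ml IFN-beta and given compounds in a 7-point, 1:4.3 titration from 46 uM final; after 24 hrs, lytic HiBiT luminescence was read.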
# Potency is the fitted concentration of half-maximal effect.
row,SMILES,Potency
1,COc1ccc2c(c1)CCC1C2CC[C@@]2(C)C1CC[C@@H]2NCCCCCCN1C(=O)CCC1=O (some centres not stated),inactive
2,CNc1ncnc2c1ncn2[C@@H]1O[C@H](CO)[C@@H](O)[C@H]1O,inactive
3,O=C(O)CC1CCCc2ccccc2C1O (configuration not stated),inactive
4,Oc1ccccc1O,inactive
5,CC(=O)N[C@H](C(=O)O)C(C)(C)SN=O,inactive
6,CC(C)c1cccc(C(C)C)c1N1C(=O)c2ccc(O)cc2C1=O,inactive
7,C[N+]1(C)C2CC(OC(=O)[C@H](CO)c3ccccc3)CC1C1OC12 (some centres not stated),inactive
8,Nc1ccn([C@@H]2O[C@H](CO)[C@@H](O)[C@@H]2O)c(=O)n1,inactive
9,Brc1c(Br)c(Br)c2n[nH]nc2c1Br,inactive
10,Oc1ccc(C2CNCc3sccc32)cc1O (configuration not stated),inactive
11,CN(C)C(N)=NCCC[C@H](N)C(=O)O,inactive
12,CC(C)(NS(=O)(=O)c1ccc(Oc2ccc(F)cc2)cc1)C(=O)NO,inactive
13,COCCOc1cc2nc[nH]c(=O)c2cc1OCCOC,inactive
14,NC(=S)c1ccc[n+]([C@@H]2O[C@@H](COP(=O)([O-])OP(=O)(O)OC[C@H]3O[C@@H](n4cnc5c(N)ncnc54)[C@H](OP(=O)(O)O)[C@@H]3O)C(O)C2O)c1 (some centres not stated),inactive
15,NCCCCCCCCCCN,inactive
16,OCC1O[C@H]([S-])[C@H](O)[C@@H](O)[C@@H]1O.[Au+] (some centres not stated),17.8 µM (active)
17,CN1C2CC(OC(=O)[C@H](CO)c3ccccc3)CC1C1OC12 (some centres not stated),inactive
18,COc1cc(C(O)CO)ccc1OS(=O)(=O)O (configuration not stated),inactive
19,S=c1[nH]c(-c2ccccc2)cn1-c1ccccc1,inactive

row,SMILES,Potency
1,COc1cc(SC)ccc1C(=O)N1CCC(Cc2ccccc2)CC1,inactive
2,O=C(CCc1ccncc1)NNC(=O)N1Cc2ccccc2Oc2ccc(Cl)cc21,inactive
3,O=C(CCSCc1ccco1)NNC(=O)N1Cc2ccccc2Oc2ccc(Cl)cc21,inactive
4,COc1ccccc1CN[C@@H]1CCCN[C@@H]1c1ccccc1,inactive
5,Nc1nc(SCc2ccc([N+](=O)[O-])cc2)c2ncn([C@@H]3O[C@H](CO)[C@@H](O)[C@H]3O)c2n1,inactive
6,Nc1nc2ccc(Cl)cc2n2c(-c3ccccc3)nnc12,inactive
7,CN1[C@@H](CC(=O)c2ccccc2)CCC[C@H]1C[C@H](O)c1ccccc1,inactive
8,O=C(O)CC[C@@H](C(=O)O)N1C(=O)c2ccccc2C1=O,inactive
9,O=C(O)CNC(=O)C(CS)Cc1ccccc1 (configuration not stated),inactive
10,CC(C)CC(NP(=O)(O)O[C@@H]1O[C@@H](C)[C@H](O)[C@@H](O)[C@H]1O)C(=O)NC(Cc1c[nH]c2ccccc12)C(=O)O (some centres not stated),inactive
11,CC(=O)SCC[N+](C)(C)C,inactive
12,O=C(/C=C/c1ccc(O)c(O)c1)OCCc1ccccc1,inactive
13,NS(=O)(=O)c1ccc(-n2nc(C(F)(F)F)cc2-c2ccc(Cl)cc2)cc1,inactive
14,O=C1C(SCCO)=C(SCCO)C(=O)c2ccccc21,10 µM (active)
15,Nc1ncnc2c1ncn2[C@@H]1O[C@H](COP(=O)(O)OP(=O)(O)OP(=O)(O)OP(=O)(O)OC[C@@H]2O[C@H](n3cnc4c(N)ncnc43)[C@@H](O)[C@H]2O)[C@@H](O)[C@H]1O,inactive
16,O=C(Nc1ccncc1)c1cc([N+](=O)[O-])ccc1Cl,15.8 µM (active)
17,C=CC(N)CCC(=O)O (configuration not stated),inactive
18,O=C(Nc1ccc2[nH]ncc2c1)C1CCC1,inactive
